ChEMBL document CHEMBL3988442, “University of Dundee, Small-Polar-MMV Screening Library” (2021)

These compounds were tested against AMP-activated protein kinase, AMPK (Homo sapiens) (UniProt P54646+O43741+P54619+Q9UGJ0+Q9Y478+Q13131+Q9UGI9) (assay: AMP-dependent Kinase enzyme assay. An in vitro enzyme assay that detects ADP turnover that is directly proportional to AMPK activity. This uses naive AMPK that is activated during the assay with MK-8722). Details: 30 µM.
Type: functional
Design: scale not given: direction of the effect not stated beside the values

| SMILES | Percent Effect |
| --- | --- |
| Fc1cccc(CN2CCC[C@@H](Cn3nnc(-c4ccccn4)n3)C2)c1 | 10.2% |
| O=C(NCCN1CCOC1=O)c1cnc(-c2cccnc2)nc1 | -1.72% |
| COc1ccccc1C(=O)N1CCN(C(=O)CCCc2cn[nH]c2)CC1 | -2.48% |
| CCc1ccc2nc(C)cc(C(=O)N[C@@H]3CCCNC3)c2c1 | -2.76% |
| CCC(=O)NC(C)c1ccccc1C (stereo not given) | 14.9% |
| CCS(=O)(=O)NCC(=O)NC1(C)CCc2ccccc2C1 (stereo not given) | -3.96% |
| O=C(COc1ccc(F)cc1F)N1CCOCC(O)(CN2CCCC2)C1 (stereo not given) | 8.54% |
| CNC(=O)c1noc(CN2CC[C@](C)(O)[C@H](C)C2)n1 | -4.9% |
| CCC(NC(=O)NC1CCN(S(C)(=O)=O)CC1)c1cccs1 (stereo not given) | -3.19% |
| COCCN1CC(=O)N2CC[C@@H](O)C[C@H]2C1=O | -8.25% |
| Cc1cc(C)c(C#N)c(NCCn2cnnc2C(C)C)n1 | 2.2% |
| Cc1cc(CC(=O)NC2CCCN(c3ccccc3Cl)C2=O)n[nH]1 (stereo not given) | 4.62% |
| CC1CCCCN1C(=O)Cn1cnc(C#N)n1 (stereo not given) | -5.33% |
| O=C(NCc1ccc(-n2cncn2)nc1)c1cnccn1 | -5.91% |
| CN(C)CCNC(=O)CCC1CCN(C(=O)c2ccc(Cl)cc2O)CC1 | 9.06% |
| CCC(C)Oc1ccc(CNCCNS(C)(=O)=O)cc1Cl (stereo not given) | 5% |
| CN(c1ncc(S(N)(=O)=O)s1)C1CCC1 | 5.05% |
| CC(C)CCN(C(=O)Nc1cccc(C(=O)N(C)C)c1)C1CC1 | -4.54% |
| O=C1CCC(=O)N1CCn1nnc(-c2cccc(Cl)c2)n1 | -7.61% |
| CN1CCOC(CNCC(=O)NCCCc2ccccc2)C1 (stereo not given) | -10% |

| SMILES | Percent Effect |
| --- | --- |
| CCCc1nnc(N2CCC(C3CCN(C)CC3)CC2)o1 | -1.66% |
| O=C(CCN1CCOCC1)Nc1cccc(CNCc2ccsc2)c1 | -5.46% |
| COc1cccc(CN2C[C@H]3CC[C@H]2C3)c1OCCN1CCOCC1 | -4.89% |
| CCC(C)NC(=O)Nc1cccc(OC)c1 (stereo not given) | -9.8% |
| CC(NC(=O)NCc1cccnc1N(C)C)c1ccc(F)cc1 (stereo not given) | -7.51% |
| CC1CCN(c2ccc(C(=O)N3CCCC3c3nncn3C)cn2)CC1 (stereo not given) | -4.84% |
| CC(C)OCCN1CCC(Nc2nccnc2C#N)CC1 | -5.15% |
| O=C(c1ccnc(-n2cnnc2)c1)N1CCCC2(CCOC2)C1 (stereo not given) | -4.79% |
| CCc1noc(C(C)Sc2nnc(C3CC3)n2CC(N)=O)n1 (stereo not given) | -8.4% |
| Cc1ccc(-c2nc(C(=O)N(C)CC(=O)N3CCCC3)cs2)c(C)c1 | 1.55% |
| Nc1ccnc(N2CCC(c3nccn3CC3CC3)CC2)n1 | -3.62% |
| N#Cc1cccnc1NCCc1cc(F)cc2c1OCOC2 | 22.2% |
| CN1CCN(C2CCN(Cc3cn4ccccc4n3)CC2)C1=O | 41.9% |
| CC(C)CN(Cc1ccccn1)Cc1ccccc1OCC(=O)O | -7.24% |
| CC1CN(c2ncnc3sccc23)CCN1c1nccs1 (stereo not given) | 16.9% |
| Cc1ccccc1-n1cc(CN(C)C[C@@H]2CCCN3CCCC[C@H]23)cn1 | -2.73% |
| Cc1cc(C)c2c(NCc3nncn3C3CCCCC3)ncnc2n1 | -0.11% |
| COc1ccccc1C1CCN(C(=O)CN2C(=O)OC(C)(C)C2=O)CC1 | -11.8% |
| Cc1cc(C)n(CC2CCN(CC(O)Cn3cccn3)CC2)n1 (stereo not given) | -0.567% |
| CCN(CC1=CCN(C)CC1)C(=O)CCOC | -8.72% |
